Screening data as filed in PubChem BioAssay.
KKLEB tox: cytotoxicity in KKLEB CF airway cells, primary screen, cytotoxicity control for CF NF-kB inhibitor project, cell-based, uHTS, fluorescence assay plates | KKLEB CF airway cells viability, ATPlite luminescence, overnight; active compounds read low; cells stimulated with P. aeruginosa culture filtrate | activity change (cytotoxicity), % at 5 µM | 360,000 compounds, 0.36% hits | AID 602141, 2011;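 active = corrected activity change at or below -50% at 5 µM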
TWEAK-Fn14 inh: inhibitors of TWEAK-Fn14 signaling, primary screen, luciferase reporter cells, uHTS; 360,000 compounds, 2% hits; inhibition, % at 10 µM; TWEAK-stimulated Fn14 reporter cells, luciferase luminescence, 8 h; in the data active = inhibition above about 50%
CF NFkB inh: inhibitors of PAF-induced NF-kB signaling, primary screen, cell-based, GFP fluorescence, uHTS. inhibition, % at 5 µM. AID 588850, 2011. KKLEB NF-kB-GFP reporter, GFP fluorescence overnight. 360,000 compounds, 0.86% hits;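 active = at least 50% inhibition at 5 µM, scaled per plate between neutral and stimulator controls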;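 also: PAF is a Pseudomonas aeruginosa culture filtrate used as stimulus; plate controls were PAF-stimulated DMSO wells for no effect and unstimulated DMSO wells for full effect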
Peg3 promoter: Peg3 promoter-driven luciferase inhibitors, primary screen, cell-based, HeLa, luciferase luminescence. 360,000 compounds, 1.7% hits. inhibition, % at 20 µM. HeLa PEG-Prom luciferase reporter, overnight;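 active = inhibition of at least 50% at 20 µM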
TROY signal inh: inhibitors of TROY-driven NF-kB signaling, primary screen, Q293 LMP1-TROYcd cells, NF-kB luciferase, uHTS; Q293 LMP1-TROYcd NF-kB luciferase reporter, 4 h; inhibition, % at 10 µM; 360,000 compounds, 0.98% hits;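 active = compounds whose plate-normalised and pattern-corrected inhibition of the luciferase reporter signal at the single screening dose is 50% or more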
HIF-2a inh: HIF-2a reporter inhibitors, primary screen, luminescence, 786-0 RCC cells | inhibition, % at 18.8 µM | 360,000 compounds, 0.72% hits | 786-0 RCC cells HIF-2a reporter, luciferase luminescence, overnight;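 active = inhibition of the luminescence signal of 40% or more relative to plate controls, in a single-dose primary screen at 18.75 µM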
* hit, by the source's call; . = no result shown. An excerpt weighted towards active compounds, which were near 4% of everything screened.

SMILES | KKLEB tox | TWEAK-Fn14 inh | CF NFkB inh | Peg3 promoter | TROY signal inh | HIF-2a inh
C[C@H]1C[C@H]2[C@@H]3CCC4=CC(=O)C=C[C@]4(C)[C@@]3(Cl)[C@@H](O)C[C@]2(C)[C@@]1(O)C(=O)CO | -23.9 | 1.8 | 64.3* | -12.8 | 19.6 | 25.1
CN(C)CCCN(C(=O)c1ccc(Br)s1)c1nc2cc3c(cc2s1)OCO3 | -6.0 | -17.0 | 0.8 | 59.2* | -13.2 | -0.2
O=C(Cc1ccc(S(=O)(=O)N2CCCC2)s1)N1CCOCC1 | -1.1 | -6.7 | -11.2 | -13.2 | -4.7 | -18.3
COc1ccc(Cl)cc1NC(=O)CN1CCN(S(=O)(=O)N2CCOCC2)CC1 | 2.8 | 12.4 | 3.9 | 7.3 | -7.8 | 12.1
COc1cc(CNCCN2CCOCC2)ccc1OCc1ccccc1Cl | 7.7 | 101.1* | -4.5 | -9.7 | . | -4.2
N#CCCN(C(=O)CSc1ncccn1)c1ccc2c(c1)OCCO2 | -1.0 | -4.5 | 13.5 | -0.2 | -8.1 | 19.8
OCCNc1c2ccccc2nc2c(F)c(F)c(F)c(F)c12 | -8.1 | 25.2 | 9.2 | 100.8* | -32.3 | 96.9*
Cc1ccc(C(=O)Nc2cccc3ccccc23)cc1 | -3.6 | -21.9 | -0.7 | -134.5 | -28.9 | -167.4
Cc1cc(O)c(-c2cc(O)c(C)cc2O)cc1O | -6.3 | 20.8 | -3.4 | 69.6* | -1.4 | 16.4
CCCC(=O)Nc1ccc(C(=O)O)cc1NC(=O)CCC | -8.1 | 102.6* | 4.3 | 13.7 | -14.0 | 2.1
CC(C)CNC(=O)NC(=O)COC(=O)c1ccccc1Sc1ccc(C(F)(F)F)cc1[N+](=O)[O-] | 9.8 | 57.4* | -11.8 | 15.4 | 31.2 | 18.2
C=C1C(=O)[C@]23C[C@H]1CCC2[C@@]1(C)C(C[C@@H]3O)[C@](C)(C(=O)OC)CC[C@@H]1OC(C)=O (some centres not stated) | -100.5* | 96.2* | 89.3* | 102.2* | 37.1 | 97.7*
O=c1c(Cl)c(NS(=O)(=O)c2ccccc2)cnn1-c1ccccc1 | -4.4 | -5.2 | 10.1 | 0.9 | -19.8 | 7.7
COc1ccc(OC)c2cc3ccccc3cc12 | -3.0 | 17.4 | -52.6 | 54.9* | -9.5 | -28.9
COc1ccc(-n2nc(C(=O)NCC(=O)NCCCN3CCOCC3)c3ccccc3c2=O)cc1Cl | -5.9 | -11.8 | 4.3 | -12.2 | -16.2 | 7.2
CCCCNc1c(-c2cccc(-c3cc(C(C)=O)cs3)c2)nc2ccc(C)cn12 | -93.2* | 40.2 | 83.3* | 62.0* | 25.2 | -174.3
Cc1ccc2sc(N(CCCN(C)C)C(=O)c3ccc(Br)s3)nc2c1C | -2.4 | -29.5 | 18.8 | 62.5* | -12.4 | -10.7
Cc1cc(C(C#N)c2ccc(Cl)cc2)c(Cl)cc1NC(=O)c1cc(I)cc(I)c1O (configuration not stated) | -11.5 | 24.0 | 62.2* | 43.5 | 69.6* | -23.9
CC12C=CC(=O)C=C1CCC1C2C(=O)C[C@@]2(C)C1CCC2(O)C(=O)CO (some centres not stated) | 0.6 | -7.3 | 12.1 | -10.3 | -1.6 | 2.2
Cc1onc(-c2ccccc2)c1C(=O)Nc1ccc(N2CCOCC2)cc1 | 7.4 | 4.8 | 1.8 | 11.5 | 9.8 | 3.6
Cc1c[n+]([O-])n(-c2ccc(C(=O)O)cc2)n1 | 7.2 | 10.7 | -9.2 | 12.3 | -8.4 | 3.3
c1ccc(CNc2nc(NCCc3ccncc3)c3sccc3n2)cc1 | -6.2 | 28.5 | 6.0 | 53.8* | 42.8 | 1.7
COc1cc(C=O)ccc1OCCCOc1ccccc1[N+](=O)[O-] | -1.0 | -11.6 | -14.9 | -201.7 | -61.4 | -96.4
COc1ccc(C(O)C(CN2CCOCC2)c2ccccc2)cc1F (configuration not stated) | 9.0 | 74.0* | -0.4 | 12.4 | 54.5* | 4.8
O=C(OCCN1CCCC1)C1(c2ccccc2)CCCC1 | 2.8 | 8.3 | -2.6 | -1.1 | -8.0 | 13.5
SMILES | KKLEB tox | TWEAK-Fn14 inh | CF NFkB inh | Peg3 promoter | TROY signal inh | HIF-2a inh
O=C(Nc1ccncc1NC(=O)c1cccc([N+](=O)[O-])c1)c1cccc([N+](=O)[O-])c1 | -1.4 | -0.5 | -15.4 | 58.1* | -6.7 | 11.9
O=C(Nc1ccc(S(=O)(=O)NC2=NCCCCC2)cc1)c1ccc(Cl)c([N+](=O)[O-])c1 | -2.6 | 12.1 | 0.5 | -3.2 | 13.9 | 0.9
CC(C)c1onc(C(=O)N2CCN(C(c3ccccc3)c3ccccc3)CC2)c1[N+](=O)[O-] | -5.1 | -30.4 | 50.5* | 16.7 | -8.5 | 4.7
Cc1c(OCC(=O)N(C)C)ccc2c(-c3ccccc3)cc(=O)oc12 | -9.7 | -16.7 | 14.5 | 9.9 | 9.1 | 10.9
O=C(CN(C(=O)CCC(=O)Nc1nccs1)c1ccccc1F)NCc1ccc2c(c1)OCO2 | -3.8 | -0.3 | 20.4 | 21.0 | -12.5 | 11.0
CC1CCN(CCNC(=O)c2ccc3c(=O)n(Cc4ccc(Cl)cc4)c(=S)[nH]c3c2)CC1 | -12.5 | -33.0 | -5.1 | 94.5* | -36.1 | 30.3
CCN(CC)S(=O)(=O)c1ccc2oc(C(=O)NCC3COc4ccccc4O3)c(C)c2c1 (configuration not stated) | -17.8 | 56.3* | 6.3 | 28.1 | 35.9 | 18.2
CC1(c2ccc(Cl)cc2Cl)NC(=O)N(CC(=O)N2CCN(C(=O)c3ccco3)CC2)C1=O (configuration not stated) | 0.4 | 9.1 | 23.4 | 3.0 | -6.9 | 2.5
O=C(O)/C=C/c1cnc2ccccc2n1 | -2.6 | 7.5 | -2.1 | 26.0 | 63.7* | 11.8
CCc1nnc2n1N=C(c1ccc(-c3cc(Cl)ccc3Cl)o1)CS2 | -25.7 | -18.0 | -12.8 | 62.8* | -9.2 | -5.5
COCCN(C(=O)CCC(=O)Nc1ccccn1)C(C(=O)NC(C)C)c1ccc(Cl)cc1 (configuration not stated) | 0.7 | 15.7 | 17.5 | 7.2 | -3.9 | 13.7
CC(C)Cn1c(N)c(C(=O)CSc2nnnn2-c2ccc(Cl)cc2)c(=O)n(C)c1=O | -5.4 | -15.1 | 4.1 | -5.6 | 10.5 | 10.4
COc1cc2sc(-c3ccccc3OC)c(-c3ccc(OCCN4CCCCC4)cc3)c2cc1OC | -29.5 | -37.0 | 18.7 | 89.4* | 9.3 | 19.1
